{"source": "ChEMBL document CHEMBL4888484", "about": "“Replenishing the malaria drug discovery pipeline: Screening and hit evaluation of the MMV Hit Generation Library 1 (HGL1) against asexual blood stage Plasmodium falciparum ,using a nano luciferase reporter read-out” (2022)", "note": "The campaign covered roughly 4,800 compounds. About 420 (8.8%) showed an effect of 50% or more. What follows is part of a selection rich in strong results, with near analogues and random picks from the rest.", "data": [{"tested_on": "Plasmodium falciparum", "test": "Confirmatory screen in NF54 nanoGlo assay, in single point, at 2uM, 72h", "assay_type": "functional, Erythrocyte", "settings": "timepoint 72 hour", "units": {"% Inhibition": "%"}, "values": [{"compound": "COC1CCCCC1NC(=O)c1ccc(-c2noc(C(F)(F)F)n2)cc1", "note": "(stereo not given)", "% Inhibition": -1}, {"compound": "Cc1cccc(Nc2nc(-c3cnc(N4CCN(C)CC4)nc3C)cc(=O)[nH]2)c1", "% Inhibition": -7}, {"compound": "Cc1cc[n+]2c(-c3ccccc3)cc(-c3ccccc3)nc2c1", "% Inhibition": 62}, {"compound": "CCC1Cn2c(C(=O)NC(C)Cc3ccco3)cc3cccc(c32)O1", "note": "(stereo not given)", "% Inhibition": -8}, {"compound": "CC(C)(C)c1ccnc(N[C@H]2CO[C@H]3[C@@H]2OC[C@@H]3NC(=O)NCc2ccccc2)n1", "% Inhibition": 18}, {"compound": "COc1cccc(CNCc2ccccc2)c1OCc1ccccc1Cl", "% Inhibition": -1}, {"compound": "Cc1cc(C)c(NC(=O)c2nnn(CC(=O)NCc3ccc(F)cc3)c2C)c(C)c1", "% Inhibition": -9}, {"compound": "Cc1ccccc1CNC(=O)[C@H]1CCCN(c2nc3cccnc3n(Cc3ccccc3)c2=O)C1", "% Inhibition": -6}, {"compound": "CC(C)c1cc(=O)[nH]c(-n2nc(C3CC3)cc2NC(=O)COc2ccc3ccccc3c2)n1", "% Inhibition": 70}, {"compound": "O=S1(=O)CCN(C2CCN(Cc3c(F)cccc3F)CC2)CC1", "% Inhibition": 4}, {"compound": "Cc1cccc(C(=O)N[C@H]2CCN(c3ccccc3)C2=O)c1", "% Inhibition": 13}, {"compound": "Cc1ccc(-n2nc(N3CCN(C(=O)Cc4ccc(F)cc4)CC3)ccc2=O)cc1", "% Inhibition": 4}, {"compound": "Oc1cc(CC[C@H]2CCCCN2)cc(-c2cnc3ccccc3n2)c1", "% Inhibition": 73}, {"compound": "O=C(NC(c1ccccc1)c1ccccc1)C1=COCCO1", "% Inhibition": -9}, {"compound": "O=C(CCCc1ccccc1)Nc1cc(C2CC2)nn1-c1nc(-c2ccccc2)cc(=O)[nH]1", "% Inhibition": 48}, {"compound": "O=S(=O)(c1ccc(F)c(Cl)c1)N1CC[C@H](Oc2ccncc2Cl)C1", "% Inhibition": 75}, {"compound": "Cn1ccc(NC(=O)c2cccc3ccccc23)n1", "% Inhibition": -8}, {"compound": "CN(CC(F)(F)F)S(=O)(=O)c1ccc(C(=O)O)cc1", "% Inhibition": -5}, {"compound": "CS(=O)(=O)N1CCC[C@H](Cn2nnnc2C=Cc2ccccc2)C1", "% Inhibition": 8}, {"compound": "O=C(c1ccccc1)c1c[nH]c2c(F)cc(F)cc2c1=O", "% Inhibition": -5}, {"compound": "CN1CCN(C(=O)[C@@H]2Cc3ccccc32)CC1", "% Inhibition": 2}, {"compound": "Nc1cc2c(cc1C1=Nc3ccccc3C(c3ccccc3)(c3ccccc3)N1)OCO2", "% Inhibition": 10}, {"compound": "COc1ccc(NC(=O)c2cc(C3CC3)nc3onc(C4CC4)c23)cc1Cl", "% Inhibition": -3}, {"compound": "Cn1c(=O)c2c(ncn2CC(=O)N(Cc2ccccc2)C2CC2)n(C)c1=O", "% Inhibition": -4}, {"compound": "COc1cc(OC)c(OC)cc1CNC(C)C", "% Inhibition": -2}, {"compound": "CCc1ccc(-c2cc3n(n2)C[C@@](C)(C(=O)NC2CCCCC2)N(c2cc(C)cc(C)c2)C3=O)cc1", "% Inhibition": 74}, {"compound": "FC(F)(F)c1cnc(N2CCOC3(CCOCC3)CC2)s1", "% Inhibition": -2}, {"compound": "CC(O)CC(C)(C)CNC1CCCc2occc21", "note": "(stereo not given)", "% Inhibition": -12}, {"compound": "COc1ccccc1CN(C(=O)c1ccc(C)cc1)c1ccc(CC(=O)NCCN2CCCCC2)cc1", "% Inhibition": 39}, {"compound": "O=c1[nH]c2cc3c(cc2c(=O)n1CCc1nc(-c2ccccc2Br)no1)OCO3", "% Inhibition": -4}, {"compound": "O=C(Nc1cccc2cccnc12)c1cncc(Br)c1", "% Inhibition": -12}, {"compound": "Cc1ccc[n+](Cc2ccc3ccccc3n2)c1", "% Inhibition": 53}, {"compound": "Cc1cc(NC(=O)C(=O)NC2CC(C)CC(C)(C)C2)n(-c2nc3c(c(=O)[nH]2)CCC3)n1", "note": "(stereo not given)", "% Inhibition": 90}, {"compound": "COc1cccc(S(=O)(=O)N2CCC(OCCOc3ccccc3)CC2)c1", "% Inhibition": 0}, {"compound": "CC(CNC(=O)NCC(O)C1CC1)c1ccc(F)c(F)c1", "note": "(stereo not given)", "% Inhibition": 3}, {"compound": "O=C1NCCCc2nn(Cc3cc(F)ccc3Br)cc21", "% Inhibition": -12}, {"compound": "NC(=O)c1cccc(NC(=O)CC2=CCCCC2)n1", "% Inhibition": -11}, {"compound": "COc1nc(N)nc(C(Cl)(Cl)Cl)n1", "% Inhibition": 0}, {"compound": "O=C(COc1ccc(Cl)cc1)N1CC(n2cnnc2C2CC2)C1", "% Inhibition": -7}, {"compound": "COc1cccc(CNC(=O)Cn2c(=O)n(Cc3cccc(OC)c3)c(=O)c3sccc32)c1", "% Inhibition": 2}, {"compound": "Cc1ccc(N2CCN(c3c(C(=O)N4CCCCC4)cnc4ccc(F)cc34)CC2)cc1", "% Inhibition": -8}, {"compound": "O=C(N1CCCN(c2nc3ccccc3nc2-c2ccccc2)CC1)C(Cl)(Cl)Cl", "% Inhibition": 46}, {"compound": "O=C(NCc1ccco1)c1cc2c(Cl)ccc3c2n1CCO3", "% Inhibition": -1}, {"compound": "CCn1cc(C(=O)Nc2ccc(C(=O)N3CCCCC3)cc2)cn1", "% Inhibition": 1}, {"compound": "Cc1ccc(C(=O)N2CCC(N3C(=O)[C@H]4CCCN4C3=O)CC2)cc1", "% Inhibition": -9}, {"compound": "CCC1=NN2C(=NC(C(=O)O)=C[C@H]2c2ccc(O)cc2)N1", "% Inhibition": -7}, {"compound": "CCOc1nc(C)nc2cc(-c3ccccc3)n(Cc3ccccc3)c12", "% Inhibition": 0}, {"compound": "O=C(C[C@H]1CCN(C(=O)c2ccc(F)cc2)C1)NC1CC1", "% Inhibition": -11}, {"compound": "COc1ccc(NC(=O)[C@@H](C)C2CCOCC2)cc1", "% Inhibition": -6}, {"compound": "O=C(Nc1ccc(Cl)c(Cl)c1)Nc1ccc(Cl)cc1NC(=O)Nc1ccc(Cl)c(Cl)c1", "% Inhibition": 65}, {"compound": "Cc1ccc(CNC(=O)c2nc(-c3ccncc3)cs2)o1", "% Inhibition": 7}, {"compound": "O=C(COc1ccccc1)Nc1ccc2c(c1)C(O)=Nc1cccnc1O2", "% Inhibition": 58}, {"compound": "O=C(Nc1ccc2c(c1)c1cc(Br)ccc1n2Cc1ccccc1)c1ccccc1", "% Inhibition": 4}, {"compound": "COc1ccc(-n2ncc3c(NCCNC(=O)c4ccccc4Cl)nc(C)nc32)cc1", "% Inhibition": -12}, {"compound": "Cc1c(C2CC2)n[nH]c1NC(=O)C1CC1c1ccccc1", "note": "(stereo not given)", "% Inhibition": -1}, {"compound": "CC1(C)CC[C@H](NC(=O)CCNc2ncccn2)c2ccccc21", "% Inhibition": -8}, {"compound": "Oc1ccc([C@@H](c2cn(-c3nc(-c4ccc(Cl)cc4)cs3)nc2-c2ccccc2)c2c(-c3ccccc3)nn(-c3nc(-c4ccc(Cl)cc4)cs3)c2O)cc1", "% Inhibition": 6}, {"compound": "Cc1cccc(-c2nc3nc(C)c(CC(=O)N4CCCCC4)c(C)n3n2)c1", "% Inhibition": 1}, {"compound": "Cc1cc(-n2c(C)cc(C(=O)Cn3c(C(F)(F)F)ccc(C(N)=O)c3=O)c2C)no1", "% Inhibition": 25}, {"compound": "O=C(COCC(=O)Nc1cccc(Cl)c1Cl)NCCC1=CCCCC1", "% Inhibition": -3}, {"compound": "CCn1c(=O)c(N2CCC[C@H](C(=O)NCc3ccccc3OC)C2)nc2cccnc21", "% Inhibition": -7}, {"compound": "Cn1cc(CN2CCC(C(=O)NCCCN3CCCCC3)CC2)c2cc(Cl)ccc21", "% Inhibition": -7}, {"compound": "Cc1c(NS(=O)(=O)c2ccc(Cl)cc2)c(-n2cnnc2)nn1C", "% Inhibition": -7}, {"compound": "CCCC1(c2ccncc2)CC(C)OC1=O", "note": "(stereo not given)", "% Inhibition": -1}, {"compound": "O=C1CC(c2cccc(NC(=O)CCc3ccccn3)c2)CC(=O)N1", "% Inhibition": 3}, {"compound": "CC(C)(C)c1cc([C@H](c2ccc(Cl)cc2)N2CCCCC2)cc(C(C)(C)C)c1O", "% Inhibition": 2}, {"compound": "Cc1cccc(Cc2c(C)nn(-c3nc(C)cc(C)n3)c2O)c1", "% Inhibition": -18}, {"compound": "COc1ccc(CNC(=O)Nc2ccc3c(c2)N(C(=O)c2ccccc2)CCC3)cc1OC", "% Inhibition": 25}, {"compound": "Oc1cc(OCc2ccccc2F)ccc1-c1[nH]ncc1-c1ccccc1", "% Inhibition": 75}, {"compound": "CCOC(=O)c1ncn(C2CCN(C(=O)c3cccc(Cn4ccnc4)c3)CC2)c1N", "% Inhibition": -3}, {"compound": "COc1nc(NC2CCS(=O)(=O)CC2)ncc1F", "% Inhibition": 75}, {"compound": "COc1ccc(-n2c(C)nn(Cc3ccccc3)c2=O)cc1", "% Inhibition": -11}, {"compound": "CCOc1c(CNC(C)(C)C)cccc1OC", "% Inhibition": -9}, {"compound": "CCc1ccccc1NC(=O)c1sccc1S(=O)(=O)N1CCc2ccccc2C1", "% Inhibition": 2}, {"compound": "Cc1ccc(S(=O)(=O)N2CCN(S(C)(=O)=O)C2)cc1", "% Inhibition": 0}, {"compound": "CCc1ccc(C2=Nc3cccnc3N(CC(=O)Nc3c(C)cc(C)cc3C)C(=O)C2)cc1", "% Inhibition": -4}, {"compound": "O=c1cc(COc2ccc(F)c(F)c2)nc2sccn12", "% Inhibition": 3}, {"compound": "COc1ccc(Cl)cc1S(=O)(=O)c1cnc(N2CCOCC2)nc1N", "% Inhibition": -2}, {"compound": "Cc1cc(C)n(-c2c(C)[nH]c3ccccc23)n1", "% Inhibition": -7}, {"compound": "COc1ccc([C@H](C(=O)Nc2ccc(N(C)C)cc2)N(Cc2ccccc2)C(=O)Cc2ccccc2)cc1OC", "% Inhibition": -4}, {"compound": "CNC(=O)[C@@H](NC(=O)CNC(=O)c1ccc(Cl)cc1)C(C)(C)C", "% Inhibition": -11}, {"compound": "c1cn(CCCOc2ccc3c(c2)OCO3)nn1", "% Inhibition": 3}, {"compound": "CN(Cc1ccc(-c2ccccc2)cc1)c1cc([C@H]2C[C@@H](N)C2)nc(N)n1", "% Inhibition": 49}, {"compound": "C[C@H](C(=O)NCC1CCN(Cc2ccccc2F)CC1)C1CCOCC1", "% Inhibition": -6}, {"compound": "COCCCn1c(COc2ccc(OC)cc2)n[nH]c1=O", "% Inhibition": 1}, {"compound": "Nc1ncn(C(=O)c2ccc(Cl)cc2)n1", "% Inhibition": -14}, {"compound": "O=S(=O)(c1ccc(Cl)cc1)N1CCC(c2cc(-c3cccc(C(F)(F)F)c3)[nH]n2)CC1", "% Inhibition": -1}, {"compound": "Cc1ccc2c(c1)[C@@H](O)C[C@@H](C)N2C(=O)c1ccco1", "% Inhibition": -7}, {"compound": "O=C(Nc1ccccc1Cl)N1CCC(N2CCc3sccc3C2)CC1", "% Inhibition": 37}, {"compound": "C[C@@H]1CN(C[C@@H]2CN(CCOCc3ccccc3)C[C@@H]2CO)C[C@H](C)O1", "% Inhibition": -5}, {"compound": "CC1CN(C(=O)Cn2nnc3ccccc3c2=O)CC1N(C)C", "note": "(stereo not given)", "% Inhibition": -4}, {"compound": "Cc1ccc(O)c(CNc2ccc3c(c2)OCC3(C)C)n1", "% Inhibition": -7}, {"compound": "O=C(Cc1c[nH]c2ccccc12)Nc1ccc(Cl)c2ncccc12", "% Inhibition": 5}, {"compound": "CC(=O)Nc1ccccc1CC(c1c[nH]c2ccccc12)c1c[nH]c2ccccc12", "% Inhibition": 0}, {"compound": "O=C(N[C@H]1C[C@@H]2C[C@H]1CN2C(=O)c1cccc(C(F)(F)F)c1)c1ccccc1", "% Inhibition": 3}, {"compound": "COc1ccc(-n2ncc(Oc3cccc(C)c3)c(Nc3cccc(C(=O)NCc4ccc(F)cc4)c3)c2=O)cc1", "% Inhibition": 50}, {"compound": "Cc1cccc(NC(=O)[C@@H](C#N)C(=O)C2CCC2)c1", "% Inhibition": 0}, {"compound": "CCOc1ccc([C@@H](Nc2nc(C)cc(C)n2)c2cc(C)sc2NC(=O)c2ccccc2)cc1", "% Inhibition": 1}, {"compound": "Oc1ccccc1CCN[C@H]1CCc2ccc(F)cc21", "% Inhibition": 98}, {"compound": "CCN(CC(=O)Nc1ccccc1OC)C(=O)c1ccc(S(=O)(=O)N2CCOCC2)cc1", "% Inhibition": 10}]}]}
